Screening results deposited in PubChem BioAssay by National Center for Advancing Translational Sciences (NCATS).
VACV Venus inh – inhibitors of vaccinia virus (Venus reporter); Vaccinia virus Venus reporter expression, fluorescence; Potency, µM (highest dose often 36.5 µM), without a hit: top-dose activity change, negative = inhibition, most hits filed as inhibitors; actives 0.46% (n = 330,000); calls by dose curve; tested in A549 cells; further: potency means the concentration at half of the fitted maximal effect; nearly all actives have a fitted effect of over 30% in size
Vaccinia mCherry – inhibitors of vaccinia virus infection (mCherry reporter signal) | Vaccinia virus mCherry reporter infection, fluorescence | Potency, µM (top dose mostly 36.5 µM), without a hit: at the highest dose activity change, negative = inhibition, hits mostly inhibitors | actives 0.63% (n = 310,000) | AID 720579; calls by dose curve; tested in A549 cells; further: potency means the concentration at half of the fitted maximal effect; nearly all actives have a fitted effect of over 35% in size
FMDV inh – antivirals against foot and mouth disease virus; FMDV antiviral cell-based qHTS; Potency, µM (top dose mostly 57.9 µM), without a hit: top-dose activity change, negative = inhibition, actives largely listed as inhibitors; actives 1.2% (n = 410,000); calls by dose curve; tested in HEK293T cells; further: read-out not given here; potency means the concentration at half of the fitted maximal effect; nearly all actives have a fitted effect of over 45% in size
MARV entry inh – Marburg virus entry inhibition. Marburg virus pseudotyped entry inhibition, cell reporter. Potency, µM (doses to about 37.8 µM), for the others: top-dose activity change, negative = inhibition, hits mostly inhibitors. actives 1.8% (n = 300,000); calls by dose curve; tested in HEK293 cells; further: potency means the concentration at half of the fitted maximal effect
HCMV antiviral – human cytomegalovirus inhibition. actives 4.5% (n = 410,000). activity change, negative = inhibition, % at 57.5 µM. HFF cells, HCMV-luciferase reporter, 72 h; stronger effect = lower value; in the data active means activity change below about -60%; inconclusive means no clear call, values can overlap the other calls; inactive means above about -39%
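Screen run at 2 compound doses on HFFs infected with reporter HCMV, MOI 1 PFU/cell. Luciferase activity from cell lysates at 72 h post infection gave inhibition relative to buffer-only and Salinomycin wells.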
LASV entry inh – blocks Lassa virus binding to or entry into cells | actives 1.2% (n = 300,000) | Lassa virus pseudotype entry inhibition, cell reporter | AID 540256 | Potency, µM (top dose mostly 37.9 µM), for inactives: at the highest dose activity change, negative = inhibition, actives largely listed as inhibitors; calls by dose curve; tested in HEK293 cells; further: potency means the concentration at half of the fitted maximal effect; nearly all actives have a fitted effect of over 50% in size
* marks the source's active call; other numbers are inactive results; i = inactive; ? = inconclusive; / = not tested or not shown; ! = not confirmed by another sample; [ ] = another dose, or the depositor's remark. Only some compounds are listed: those with a hit (about 6.5% of all), similar ones and a draw of the others. On the % scale 0 is the no-effect control and ±100 the full control effect.

SMILES	VACV Venus inh	Vaccinia mCherry	FMDV inh	MARV entry inh	HCMV antiviral	LASV entry inh
COc1ccc(CN2CCOc3ccc(CN4CCC(Oc5cccnc5)CC4)cc3C2)c(F)c1	-28%	-10%	?	/	/	/
COC(=O)C1=C(C)N(Cc2ccccc2)C(=O)NC1c1ccco1 (stereo not given)	/	/	/	13%[14.2 µM]	/	/
COc1ccc(C(c2nnnn2Cc2cccs2)N2CCN(c3ccc(F)cc3)CC2)cc1OC (stereo not given)	-17%	-24%	-11%	?	20	8.2µM*
COC(=O)CN1C(C(=O)c2ccccc2)=C(OC(=O)c2ccccc2)c2ccccc2S1(=O)=O	-14%	-10%	-23%	-4%[46.1 µM]	-1	19%[46.1 µM]
COc1ccc(/C=N/Nc2nncc3ccccc23)cc1	-7%	-4%	3.5µM*	?	98	?
Cc1c(P(=S)(c2ccccc2)c2ccccc2)[n+]2ccccc2n1C	/	/	-18%	/	-64*	/
Cc1nn(CC(=O)NCc2cccs2)c(=O)c2nn(-c3ccccc3)c(C)c12	-5%	?	-4%	2%[46.1 µM]	-71*	2%[46.1 µM]
CCOc1ccc(C(=O)Cn2c(=O)n3nc(CCn4nc(C)cc4C)nc3c3cc(OC)c(OC)cc32)cc1	?	3.5µM*	-7%	/	7	13%[46.1 µM]
Fc1ccc(Nc2nnc(C(F)(F)F)s2)cc1Cl	?	-19%	0%	?	-98*	?
CSc1nc(NC(C)C)nc(NC(C)C)n1	-20%	-2%	-10%	-3%	21	8%
CCc1c(C)nc(N)nc1N1N=C1SCC#N	/	/	3%	11%	21	-4%
Cc1ccc(-n2nc3c([n+]2[O-])CCc2c-3no[n+]2[O-])cc1	/	/	5%	?	-78*	?
CN(C)CC(=O)N[C@@H]1CC[C@@H](CC(=O)NCCN2CCCCC2)O[C@@H]1CO	-11%	-9%	-18%	/	-100*	/
C=CS(=O)(=O)c1c2cc(OC)ccc2nc2ccc(OC)cc12	?	?	28µM*	?	?	?
CNC(=S)NCc1ccc2[nH]c3c(c2c1)CCCC3	/	/	2%	/	-67*	/
O=C(N/N=C/c1ccc2ncccc2c1)c1ccco1	-11%	-21%	-77%	1.3µM*	5	2.5µM*
CCNc1ncc2nc(-c3ccc(Cl)cc3)c(=O)n(Cc3cccs3)c2n1	/	/	8%	/	/	/
CC1CC(C)CN(C(=O)COC(=O)CN2C(=O)c3ccccc3C2=O)C1 (stereo not given)	9%	-15%	-9%	6%[46.1 µM]	-19	-1%[46.1 µM]
CC12CC[C@@](C(=O)O)(C(=O)C1=O)C2(C)C	/	/	-3%	/	/	/
OCC1(Cc2ccc(Cl)cc2)CCN(CCCc2ccccc2)CC1	-24%	i	-17%	?	-9	?
COc1ccc2[nH]c(=O)c(CN(CCO)S(=O)(=O)c3c(C)ccc4nsnc34)cc2c1	/	/	-12%	11%	-3	0%
O=C(c1ccc(Nc2nccc(-c3cc4ccccc4s3)n2)cc1)N1CCC(N2CCCC2)CC1	/	/	-27%	/	/	/
CN(Cc1ccccc1)C(=O)c1oc(=O)c2ccccc2c1-c1ccccc1	-16%	i	-3%	0%	5	2%
CCOC(=O)[C@@H]1CSCCS(=O)(=O)N1C(=O)[C@H](CCSC)NC(=O)OC(C)(C)C	/	/	/	/	8	/
c1ccc(-n2nnc3c(N4CCOCC4)ncnc32)cc1	/	/	-85%	2.3µM*	-13	5.2µM*
COC(=O)c1c(N)n(-c2ccc(NC(C)=O)cc2)c2nc3ccccc3nc12	-13%	/	-29%	-1%	-66*	-6%
CCOc1ccc2c(c1)C(c1cccs1)=NNC(c1cccnc1)=N2	-6%	0%	-20%	-16%[46.1 µM]	-71*	-13%
Cc1cccc(NC(=S)N(CCCN2CCOCC2)Cc2cn(C)c3ccccc23)c1	-13%	-9%	-8%	?	-89*	?
CC1CCCCN1c1ncnc2ccccc12 (stereo not given)	-30%	-7%	/	?	-88*	?
COc1cc(-c2cc(OC)c3c(C)oc(C)c3c(=O)c2)ccc1OC(=O)c1cccc(C)c1	-5%	-12%	-29%	-1%[46.1 µM]	8	-19%[46.1 µM]
